# Screening results: PubChem, National Center for Advancing Translational Sciences (NCATS)
# An excerpt weighted towards active compounds, which were near 9.8% of everything screened.
# JMJD2E inh – blocks human JMJD2E demethylase activity. B2RXH2. JMJD2E catalytic domain, FDH-coupled NADH fluorescence (FDH is formaldehyde dehydrogenase). Potency, µM (highest dose often 57.1 µM), actives largely listed as inhibitors. 230,000 tested, 1.6% active. AID 2147; note: nearly all actives have a fitted effect of over 50% in size
# HTT cytoprotect – protects HTT-Q103 PC12 cells, measured by ATP; Potency, µM (titrated, usually from 56.4 µM), most hits filed as activators; PC12 HTT-Q103 induced, cytoprotection, ATP luminescence, 40 h; AID 1471; 230,000 tested, 0.14% active; active = well fitted curve in the direction sought with a large enough effect; inconclusive = small, poorly fitted or top-dose-only effect, or another doubt; inactive = no such curve, though single readings can be large; an effect the other way counts as inactive or inconclusive; note: nearly all actives have a fitted effect of over 45% in size
#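 Huntington model: PC12 line, ecdysone-inducible HTTQ103 exon1–GFP, tebufenozide 100 nM. Test articles in a dose series. Endpoint luminescence from cellular ATP.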
# ALDH1A1 inh – blocks purified human ALDH1A1 activity. AID 1030. Potency, µM (highest dose often 75.3 µM), actives largely listed as inhibitors. Purified ALDH1A1, NADH fluorescence, propionaldehyde substrate. 220,000 tested, 7.3% active. P00352
# HPGD inh – blocks human HPGD enzyme activity. 150,000 tested, 4.3% active. Potency, µM, usual class: inhibitors. purified HPGD, NADH fluorescence kinetic, PGE2 substrate. P15428
#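 20 nM HPGD preincubated 15 min at room temperature with compound in 50 mM Tris-HCl pH 8, 0.01% Tween 20. Started with 1 mM NAD+ and 30 uM prostaglandin E2; NADH fluorescence (360/450 nm) read 5 times over 30-s intervals, last minus first.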
# HTT aggregate – reduces HttQ103-GFP aggregates in PC12 cells | PC12 HttQ103-GFP aggregates, Acumen cytometry, 40 h | 220,000 tested, 1.1% active | Potency, µM (doses to about 46.1 µM), hits mostly inhibitors | AID 1688; active = well fitted curve in the direction sought with a large enough effect; inconclusive = small, poorly fitted or top-dose-only effect, or another doubt; inactive = no such curve, though single readings can be large; an effect the other way counts as inactive or inconclusive; note: nearly all actives have a fitted effect of over 60% in size
#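 Using laser scanning cytometry, GFP-positive aggregates were counted after lysis of PC12 cells induced with 100 nM tebufenozide to express HTT exon 1 Q103–GFP. Compounds were tested in titration.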
# CBFb RUNX1 block – CBF-beta/RUNX1 interaction disruption; Q01196+Q13951; AlphaScreen CBFb-His/RUNX1-biotin binding, biochemical; Potency, µM (titrated, usually from 59.8 µM), usual class: inhibitors; 230,000 tested, under 10 active; AID 1477; active = well fitted curve in the direction sought with a large enough effect; inconclusive = small, poorly fitted or top-dose-only effect, or another doubt; inactive = no such curve, though single readings can be large; an effect the other way counts as inactive or inconclusive
# Target sequence (Q01196 whole entry, looked up): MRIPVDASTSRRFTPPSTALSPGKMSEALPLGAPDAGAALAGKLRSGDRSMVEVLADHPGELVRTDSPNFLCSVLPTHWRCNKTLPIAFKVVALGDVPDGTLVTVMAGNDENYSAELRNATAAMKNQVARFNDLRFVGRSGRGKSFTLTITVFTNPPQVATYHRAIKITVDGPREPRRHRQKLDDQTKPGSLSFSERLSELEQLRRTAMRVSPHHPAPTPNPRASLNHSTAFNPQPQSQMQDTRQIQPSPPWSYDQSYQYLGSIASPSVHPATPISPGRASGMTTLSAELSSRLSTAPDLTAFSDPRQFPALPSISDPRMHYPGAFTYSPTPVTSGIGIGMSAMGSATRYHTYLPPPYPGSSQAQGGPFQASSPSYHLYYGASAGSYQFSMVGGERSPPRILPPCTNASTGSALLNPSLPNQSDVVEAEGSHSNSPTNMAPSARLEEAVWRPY
# Target sequence (Q13951 whole entry, looked up): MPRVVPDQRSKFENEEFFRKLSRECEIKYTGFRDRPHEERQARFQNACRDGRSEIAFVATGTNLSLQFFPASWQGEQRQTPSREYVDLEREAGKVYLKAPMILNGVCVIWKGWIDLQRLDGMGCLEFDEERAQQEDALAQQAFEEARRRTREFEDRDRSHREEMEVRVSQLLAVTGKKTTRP
#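 AlphaScreen binding: CBFb-His and RUNX1-biotin (30 nM each) preincubated 20 min, compound added for 15 min, then nickel and streptavidin beads for 90 min, all at room temperature. Disruption of the interaction by any mechanism counts as activity.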
# A number is an active result; n = inactive; u = inconclusive; x = not tested or not shown; [ ] = dose if it differs, or a comment. Unless noted, calls come from the whole dose curve; as a rule, active = well fitted inhibition curve with a large enough effect (not every such curve was filed as active); inconclusive = small, poorly fitted or top-dose-only effect, or another doubt; inactive = no such curve, though single readings can be large or run the other way.
SMILES,JMJD2E inh,HTT cytoprotect,ALDH1A1 inh,HPGD inh,HTT aggregate,CBFb RUNX1 block
CCn1nnnc1SCC(=O)c1cc(Cl)ccc1OC,n,n[10 µM],u,x,n[9.22 µM],n
Cc1ccc(C(=O)O/N=C(\c2ccccc2)c2ccncc2)cc1,n,n,u,x,n,n
CCOc1ccc(CNC(=S)N/N=C\c2ccc([N+](=O)[O-])cc2)cc1,n,n[10 µM],3.16µM,n,n,n
Cc1cc(C)c(NC(=O)CSc2ccc(-c3cccnc3)nn2)c(C)c1,n,n,u,x,n,n
S=c1[nH]ccn1-c1c(Cl)cccc1Cl,n,n[10 µM],u,x,n[9.22 µM],n
O=[N+]([O-])c1ccc2nc(NCCCO)nc(-c3ccccc3)c2c1,n,n[10 µM],n,14.1µM,n,n
CC1CN(C2CCN(C(=O)COc3ccc(Cl)cc3)CC2)CC(C)O1 (centres undefined),u,n,13µM,n,n,n
COc1ccc(NC(=O)CS(=O)CC(=O)NC2CCCc3ccccc32)cc1 (centres undefined),n,n[10 µM],n,n,n,n
Cc1ccc(S(=O)(=O)NCCCCCC(N)=O)cc1,n,n,n,n,n,n
Cc1cccc(C2=NN(c3ccccc3)[C@H](CO)[C@H]2C)c1,x,n,u,u,x,u
COC(=O)CCN1CCN(S(=O)(=O)c2ccccc2Br)CC1,u,x,u,x,n,n
CCN(CC)c1cccc(OC2=NS(=O)(=O)c3ccccc32)c1,u,n,22µM,x,n,n
CC(C)(CSc1ccccn1)NS(=O)(=O)c1ccc(Cl)cc1,n,n[10 µM],10µM,n,n,n
COc1cc(/C=C/C(=O)N2CCC=CC2=O)cc(OC)c1OC,n,x,10µM,n,x,n
N#Cc1c(-c2ccc(F)cc2)cc(-c2ccccc2)nc1SCC(=O)NCC(=O)O,u,n[10 µM],8.9µM,x,n[9.22 µM],n
O=C(Nc1ccccc1)C(=O)Nc1ccccn1,n,n,n,n,n,n
Cc1ccc(CNC(=O)C2CCC(CNc3c(N4CCC(C)CC4)c(=O)c3=O)CC2)cc1 (centres undefined),n,n[10 µM],x,x,n[9.22 µM],n
c1ncc(-c2ccoc2)c(NC2CC2)n1,x,n,u,x,x,x
CC1CCN(S(=O)(=O)c2ccc(C(=O)N3CCN(c4ccccc4F)CC3)cc2)CC1,n,n[10 µM],n,x,n[9.22 µM],n
COC(=O)Nc1nn(-c2ccc(C)cc2)c(=O)c(C#N)c1C,n,n,n,x,n,n
O=C(Nc1ccc(Cl)cn1)c1ccc(-c2cc(Cl)ccc2Cl)o1,n,n,17.8µM,x,n,n
COc1cc(Cl)c(C)cc1NC(=S)NN,u,n,11.2µM,x,n,n
O=c1[nH]c(=S)c2ncn(-c3ccccc3)c2[nH]1,n,n[10 µM],25.1µM,x,n[9.22 µM],n
COc1cccc(-n2c(SCC(=O)NCCC3=CCCCC3)nc3n[nH]c(C)c3c2=N)c1,u,n,20µM,n,n,n
O=C(N/N=C/C(Br)=C/c1ccccc1)c1ccncc1,n,n[10 µM],x,x,n[9.22 µM],n
SMILES,JMJD2E inh,HTT cytoprotect,ALDH1A1 inh,HPGD inh,HTT aggregate,CBFb RUNX1 block
CCOc1ccc(/C=C/c2c([N+](=O)[O-])c(=O)n(C)c(=O)n2C)cc1,n,7.9µM,n,x,n,n
C=CCNC(=O)c1cc([N+](=O)[O-])cc2c(=O)[nH]c(Nc3ccc(Cl)c(Cl)c3)nc12,n,n,n,n,x,n
N=c1c2c(n(Cc3cccc(Cl)c3)c3c1CCC3)CCCC2,n,n[10 µM],n,n,10µM,n
Cc1cc(=O)[nH]c(-c2ccc(Cl)cc2)n1,n,n[10 µM],x,x,n[9.22 µM],n
O=C1SCCC1NC(=O)C(c1ccccc1)c1ccccc1 (centres undefined),n,n[10 µM],u,x,n[9.22 µM],n
COC(=O)c1ccc(/C=N/OCC(=O)NC2CCCC(C)C2C)cc1 (centres undefined),n,n,n,11.2µM,n[9.22 µM],n
CCOC(=O)C(=O)Nc1cc(C(=O)OC)cc(C(=O)OC)c1,n,n[10 µM],u,x,n,n
COc1ccc(C(=O)Oc2cc(/C=N/NS(=O)(=O)c3ccccc3)ccc2OC)cc1,n,n,3.2µM,n,n,n
CCOC(=O)c1sc2nc3n(c(=O)c2c1C)CCC(C)CC3 (centres undefined),n,n,11.2µM,25.1µM,n[9.22 µM],n
COc1ccc(-c2cc(COc3ccccc3)on2)cc1,n,n,n,x,n,n
Oc1cccc(/C=N/NC(=S)NCCN2CCOCC2)c1O,25µM,n[10 µM],n,x,u,x
COC(=O)c1c(C)oc(C)c1S(=O)(=O)N(C)C1CCCCC1,n,n[10 µM],n,x,n[9.22 µM],n
CC(C)Cn1c(N)c(C(=O)CCl)c(=O)n(C)c1=O,n,x,8.9µM,n,u,n[2.36 µM]
O=c1[nH]cc(COCC(F)CCl)c(=O)[nH]1 (centres undefined),n,n[10 µM],x,x,n[9.22 µM],n
COc1ccc(/C=N/N=C2/NC(=O)CC(C(=O)O)S2)cc1 (centres undefined),n,n[10 µM],n,n,n,n
Cc1ccc(S(=O)(=O)Cn2nnnc2C(C(C)C)N2CCN(C(=O)c3ccco3)CC2)cc1 (centres undefined),x,n[10 µM],x,x,x,x
O=C(CSc1ccc(Cl)cc1)NNC(=O)c1cccnc1,n,x,n,x,n,n
NC(=O)/C=C/C(=O)Nc1ccc(Cl)cc1,n,n,2.2µM,x,u,n
CCN1CC2CCCC3(C1)C(=O)NC1(CCCCC1)N=C23 (centres undefined),n,n,32µM,n,n,n
CC(=O)Nc1ccc(C(=O)CCl)cc1,x,n,0.0447µM,n,x,n
O=C(CSCc1ccc(Cl)cc1)NN=C1CCCC1,n,x,u,n,n,n
NC[C@@H]1O[C@H](c2ccccc2)Cc2c1ccc(O)c2O,15.8µM,n,n,n,x,n
COc1ccc(-c2nc3ccccc3c(=O)n2NC(=S)N(C)C)cc1,n,n[10 µM],4µM,14µM,n,n
O=C(O)CCC(=O)NCC(=O)c1ccc(F)cc1,n,n[10 µM],x,x,n[9.22 µM],n
CC(C)(C)NC(=O)c1cc(F)c(F)cc1Cl,n,n,n,n,n,n
SMILES,JMJD2E inh,HTT cytoprotect,ALDH1A1 inh,HPGD inh,HTT aggregate,CBFb RUNX1 block
Cc1ccc(S(=O)(=O)Nc2nc3c(s2)C(=O)CC(C)(C)C3)cc1,n,n[10 µM],32µM,x,n[9.22 µM],n
Cc1nc2ccccc2c(=O)n1/N=C/c1ccco1,n,x,n,x,n,n
O=C(Nc1ccc(S(=O)(=O)Nc2nccs2)cc1)c1ccc(F)c(S(=O)(=O)N2CCOCC2)c1,n,x,5µM,x,n,n
CN(C)C(=O)N(CCCN1CCOCC1)Cc1cccc2ccccc12,n,n[10 µM],x,x,n[9.22 µM],n
O=C(CCCn1c(=O)[nH]c2ccsc2c1=O)NCc1cccs1,n,n,u,u,n,n
Cc1ccc(C)c(NC(=O)c2ccccc2NS(=O)(=O)c2cc([N+](=O)[O-])ccc2C)c1,n,n[10 µM],n,n,2.82µM,n
